Bioassay records (PubChem BioAssay)
The list is not random: actives were taken first. Their share in the collection is about 22%.
CYP2C9 inh: blockers of cytochrome P450 2C9 activity – biochemical, luminescence, ADME assay, primary screen; CYP2C9 Supersomes, luciferin-H conversion; P11712; inhibition, % at 5 µM; hit rate 20% among 96,000;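 active means blocking of liver enzyme CYP2C9 beyond about 50% at 5 µM, limit read from the data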
Measles CPE: compounds protecting cells from measles virus cytopathic effect, primary screen, measles RdRp inhibitor project, single point, MLSMR library, absorbance | Measles virus-infected cells, CPE protection | protection (pct of control), % at 4 µM | hit rate 1.5% among 140,000 | AID 841, 2007; in the data active means protection mostly above about 24%, no sharp cut-off; inactive means mostly below about 26%
CYP2C19 activ: human CYP2C19 activators, primary screen, biochemical, luminescence | 96,000 tested, under 10 active | Cytochrome P450 2C19 (Homo sapiens), P33261 | recombinant CYP2C19, luciferin-H EGE luminescence; stronger effect = higher value; 0 = fully inhibited enzyme, 1 = untreated enzyme | activation factor at 5 µM | AID 1025, 2008;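 active means activation factor of at least 2 at 5 µM in the primary screen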
Target sequence (P33261 whole entry, looked up): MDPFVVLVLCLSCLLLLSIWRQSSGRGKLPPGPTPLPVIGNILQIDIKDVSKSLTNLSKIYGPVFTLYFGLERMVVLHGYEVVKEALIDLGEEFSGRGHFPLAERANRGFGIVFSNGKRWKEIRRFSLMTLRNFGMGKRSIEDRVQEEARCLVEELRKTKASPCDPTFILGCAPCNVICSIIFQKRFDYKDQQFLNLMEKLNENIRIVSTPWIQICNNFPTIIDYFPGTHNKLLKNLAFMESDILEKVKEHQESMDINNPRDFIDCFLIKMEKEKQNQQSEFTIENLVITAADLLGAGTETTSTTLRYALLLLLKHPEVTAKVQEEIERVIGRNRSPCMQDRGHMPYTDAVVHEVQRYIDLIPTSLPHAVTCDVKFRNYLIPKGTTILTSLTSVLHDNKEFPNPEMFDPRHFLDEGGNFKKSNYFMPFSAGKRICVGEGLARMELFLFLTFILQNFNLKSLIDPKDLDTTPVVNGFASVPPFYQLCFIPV
CYP2C9 activ: human CYP2C9 activators, primary screen, biochemical, luminescence; activation factor at 5 µM; recombinant CYP2C9, luciferin-H conversion; stronger effect = higher value; factor 1 = untreated enzyme, 0 = blocked; hit rate 1.4% among 96,000; AID 1024, 2008;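 active means activation factor of 2 or more for CYP2C9 at a 5 µM dose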
CYP2C19 inh: blockers of cytochrome P450 2C19 activity – biochemical, luminescence, ADME assay, primary screen; P33261; inhibition, % at 5 µM; CYP2C19 Supersomes, luciferin-H EGE luminescence, 30 min; hit rate 21% among 96,000;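 active means CYP2C19 inhibition above a set limit at 5 µM in the primary screen, cut at about 50% in these data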
Large screens that a line does not name were inactive.

Cn1c(=O)[nH]c(=O)c2c1nc(NCCCn1ccnc1)n2Cc1ccc(F)cc1	CYP2C9 inh 78, CYP2C19 inh 68
O=C(c1cccc(-c2nnc(-c3ccccc3)o2)c1)N1CCCCC1	CYP2C9 inh 62, CYP2C19 inh 56
COn1c(SC(C)C)nc2ccccc2c1=O	none
CC(/C=N/NC(=O)c1cc(-c2ccc(C)s2)[nH]n1)=C\c1ccccc1	none (no result: CYP2C9 inh, CYP2C19 activ, CYP2C9 activ, CYP2C19 inh)
Cc1nn(Cc2cccc(C(=O)NC34CC5CC(CC(C5)C3)C4)c2)c(C)c1Br	none (no result: CYP2C9 inh, CYP2C19 activ, CYP2C9 activ, CYP2C19 inh)
CN(C)S(=O)(=O)c1cc(NC(=O)COC(=O)CCSc2ccc(Cl)cc2)ccc1Cl	none (no result: CYP2C9 inh, CYP2C19 activ, CYP2C9 activ, CYP2C19 inh)
CC1=CC(c2ccccc2)=Nc2ccc(C)cc2N1	none (no result: CYP2C9 inh, CYP2C19 activ, CYP2C9 activ, CYP2C19 inh)
CNC(=O)CN(Cc1ccccc1)S(=O)(=O)c1ccccc1	CYP2C19 inh 59
COC(=O)C1=C(C)NC(=O)C1(NS(=O)(=O)c1ccc(NC(C)=O)cc1)C(F)(F)F (centres undefined)	none
CCN1CCN(c2nc3c(C)cccn3c(=O)c2/C=C(\C#N)S(=O)(=O)c2ccccc2)CC1	CYP2C9 inh 90
Cc1cccc(C)c1NC(=O)CNc1ncnc2sc(C)c(C)c12	none (no result: CYP2C9 inh, CYP2C19 activ, CYP2C9 activ, CYP2C19 inh)
CCOc1ccc(NC2c3ccccc3C(=O)N2c2ccc(Cl)cn2)cc1 (centres undefined)	none (no result: CYP2C9 inh, CYP2C19 activ, CYP2C9 activ, CYP2C19 inh)
c1ccc(OCc2nnnn2-c2ccccc2)cc1	none (no result: CYP2C9 inh, CYP2C19 activ, CYP2C9 activ, CYP2C19 inh)
Cc1ccc(-n2c(Cc3cccn3C)nnc2SCC(=O)NCc2ccc3c(c2)OCO3)cc1	CYP2C9 inh 83.9, CYP2C19 inh 56.7
O=C(c1cccs1)n1cc(C(=S)N2CCOCC2)c2ccccc21	CYP2C19 inh 68
CC(=O)N(C)C1(c2nnnn2CCOC(=O)Nc2cccc3ccccc23)CCCC1	none
CCCCc1nc(NCc2ccccc2)c(C#N)c2c1COC(C)(C)C2	none
COc1ccccc1NC(=O)CN1CCN(CC(=O)Nc2ccc3c(c2)OCCO3)CC1	CYP2C19 inh 94.3
CCOC(=O)c1ccc(NC(=O)C(C)N2C(=O)c3ccccc3C2=O)cc1 (centres undefined)	none
CCCCn1c(=O)c(-c2ccccc2)c(O)c2ccccc21	none
CCOc1ccc(C2C(C(=O)OC)=C(C)N=C3SCCC(=O)N32)cc1OCC (centres undefined)	none
CCOc1ccc(-c2[nH]ncc2-c2ccc(OC)c(OC)c2)c(O)c1	CYP2C9 inh 84, CYP2C19 inh 84
CCn1c(=O)c(C(=O)NCc2ccc(OC)cc2)c(O)c2ccccc21	CYP2C9 inh 68
COC(=O)c1sccc1NC(=O)c1ccc(Br)s1	none
Cn1c(-c2ccc(F)cc2)cnc1SCC(=O)Nc1ccccc1N1CCOCC1	CYP2C19 inh 68.3
Cc1ccc(NC(=O)c2ccccc2Cl)c(Cl)c1	CYP2C9 activ 2.2
N#CCCN1CCN(C(=S)c2ccc(-c3cc(Cl)ccc3Cl)o2)CC1	CYP2C9 activ 2.7
CN=C(c1ccco1)n1c(=S)nc(-c2ccco2)n(C)c1=S	CYP2C9 inh 66, CYP2C19 inh 79
COc1ccc(C2=CC(c3ccc(C)cc3)n3nnnc3N2)cc1 (centres undefined)	CYP2C9 inh 86.5, CYP2C19 inh 74.7
CCN(Cc1cc2ccccc2[nH]c1=O)C(=O)C(C)C	none
CN(C)S(=O)(=O)c1cccc(NC(=O)COC(=O)CCC(=O)c2ccc(F)cc2)c1	none (no result: CYP2C9 inh, CYP2C19 activ, CYP2C9 activ, CYP2C19 inh)
Cn1c(=O)c2c(nc(-n3ccnc3)n2Cc2ccc(Cl)cc2Cl)n(C)c1=O	CYP2C9 inh 80, CYP2C19 inh 60
c1ccc(NCc2nnc3n2CCCCC3)cc1	none
Cc1ccc(-c2cn3cccnc3n2)cc1NC(=O)c1c(-c2ccccc2Cl)noc1C	CYP2C19 inh 54.0
CCOC(=O)c1cc2sccc2n1CCCN1C(=O)c2ccccc2C1=O	CYP2C9 inh 69
Cc1nc(NC(=S)NC(=O)c2ccccc2)sc1C(=O)N(C)C	none
CCCCNC(=O)CCCn1c(=O)c2ccccc2n(CC(=O)NCCC2=CCCCC2)c1=O	CYP2C9 inh 72, CYP2C19 inh 67
CCOc1cc(-c2c(C#N)c(=O)[nH]c3c2c(C)nn3-c2ccc(F)cc2)ccc1O	CYP2C9 inh 91
CCOC(=O)c1sc(NC(=O)/C=C/c2cnn(C)c2C)c(C(=O)OC(C)C)c1C	none
O=C1c2ccccc2C(=O)N1OCc1ccccc1	CYP2C19 inh 56.3
O=C(CCCCn1c(=O)[nH]c2ccccc2c1=O)NCCC1=CCCCC1	none
O=C(CN1CCC(n2nnc3cc(F)ccc32)CC1)Nc1ccc2c(c1)CCC2	none
C/C(=N\OCC(=O)Nn1c(C)nc2ccccc2c1=O)c1ccccc1	none (no result: CYP2C9 inh, CYP2C19 activ, CYP2C9 activ, CYP2C19 inh)
Cc1cccc(CCNC(=O)c2cc(=O)[nH]c3ccc(Br)cc23)c1	none (no result: CYP2C9 inh, CYP2C19 activ, CYP2C9 activ, CYP2C19 inh)
Clc1ccc(OCCSc2ncccn2)c2ccccc12	none
Cc1ccc(Oc2ncccc2/C=N/OCc2ccc(Cl)cc2Cl)cc1	none
Cc1ccc(S(=O)(=O)N(C)c2ccc(C(=O)N3CCN(Cc4ccc5c(c4)OCO5)CC3)cc2)cc1	CYP2C9 inh 54, CYP2C19 inh 55
O=C(COc1ccccc1)Nc1sc2c(c1C(=O)NCc1cccnc1)CCCC2	CYP2C9 inh 96
Cc1ccc(S(=O)(=O)CC(c2ccccc2)N2CCOCC2)cc1 (centres undefined)	CYP2C19 inh 57
Cc1cc(Oc2ccccc2)nc(SCC(=O)Nc2ccc(Cl)cc2Cl)n1	CYP2C9 inh 93.3, CYP2C19 inh 99.2
COc1ccc(NC(=O)c2nc3nc(C)cc(C(F)F)n3n2)cc1OC	none
Cn1cccc1CC(=O)NNC(=O)Nc1cccc(Cl)c1	none (no result: CYP2C9 inh, CYP2C19 activ, CYP2C9 activ, CYP2C19 inh)
CCOC(=O)c1c(NC(=O)CSc2nnc(-c3ccccc3C)n2C)sc(C(C)=O)c1C	CYP2C9 inh 95, CYP2C19 inh 84
Cc1noc(NS(=O)(=O)c2ccc(NC(=O)COc3ccccc3)cc2)c1C	none
CC(C)Cn1c(-c2cc([N+](=O)[O-])ccc2Cl)nc2c1c(=O)[nH]c(=O)n2Cc1ccccc1	none (no result: CYP2C9 inh, CYP2C19 activ, CYP2C9 activ, CYP2C19 inh)
O=C(O)CCSc1nc2ccccc2s1	none
CC1Cc2ccccc2N1CC(=O)NCc1ccc2c(c1)OCO2 (centres undefined)	none (no result: CYP2C9 inh, CYP2C19 activ, CYP2C9 activ, CYP2C19 inh)
Cc1ccc(SC(C)C(=O)N2CCCC2)cc1 (centres undefined)	CYP2C19 inh 76
CCN(CC)CCCN(Cc1cc2cc(OC)ccc2[nH]c1=O)C(=O)Nc1ccc(F)cc1	CYP2C9 inh 84, CYP2C19 inh 62
Cc1cccc(Nc2nc(-c3c(C)nc4ccccn34)cs2)c1	CYP2C9 inh 61
CC(C)n1nnnc1C(c1ccc(F)cc1)N1CCN(C2CCCC2)CC1 (centres undefined)	none
Cc1ccc(N(CC(=O)N/N=C/c2cc(C)n(-c3ccccc3C)c2C)S(C)(=O)=O)cc1	none (no result: CYP2C9 inh, CYP2C19 activ, CYP2C9 activ, CYP2C19 inh)
CSc1nc(N)nc(-c2cccs2)c1C#N	CYP2C9 inh 58, CYP2C19 inh 78
O=C(CSc1nnc(-c2ccncc2)n1-c1ccc(Cl)cc1)N1CCOCC1	CYP2C9 inh 77, CYP2C19 inh 98
O=S(=O)(CCN(CCS(=O)(=O)C(F)(F)F)CC1CCCO1)C(F)(F)F (centres undefined)	none
COC(=O)C(C)Oc1ccc(-c2nccc(-c3cccs3)n2)cc1 (centres undefined)	CYP2C9 inh 64.8
